# Assay outcomes (PubChem)
# nsP2pro primary = blocks chikungunya virus nsP2 protease peptide cleavage. FRET peptide cleavage, nsP2pro, fluorescence 1 h. Potency, µM (top dose mostly 24.9 µM), usual class: inhibitors. actives 1.1% (n = 31,000); further: nearly all actives have a fitted effect of over 60% in size
#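 Purified recombinant nsP2pro (150 nM final) in 10 mM Tris-HCl pH 8.0 with 0.01% Tween 20 was preincubated 15 min at room temperature with compound (7 concentrations, up to 25 uM). FRET peptide 2 substrate (2.5 uM final) was then added; fluorescence was read after 1 h.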
# nsP2 cell sec = secondary cell-based test for CHIKV nsP2 protease inhibitors; shares compounds with nsP2pro primary; cell-based CHIKV nsP2 protease reporter assay; Potency, µM (doses to about 51.1 µM), most hits filed as inhibitors; actives 10% (n = 450); AID 1964100; further: nearly all actives have a fitted effect of over 70% in size
# CHIKV NSP2 FL = full-length CHIKV NSP2 protease inhibition, selectivity | actives 39% (n = 410) | Potency, µM (highest dose often 50.7 µM), hits mostly inhibitors | Full-length CHIKV NSP2 protease enzymatic counterscreen | shares compounds with nsP2pro primary; further: nearly all actives have a fitted effect of over 65% in size
# Furin counterscr = human furin inhibition, counterscreen for nsP2pro inhibitors; shares compounds with nsP2pro primary; Recombinant human furin enzymatic counterscreen, fluorogenic substrate; Potency, µM (top dose mostly 50.6 µM), hits mostly inhibitors; actives 6% (n = 410); AID 1964102
# nsP2 NS23 pep = selectivity test for CHIKV nsP2 protease inhibitors: endogenous NS2/3 peptide; Purified CHIKV nsP2 protease, endogenous NS2/3 peptide cleavage; actives 34% (n = 410); shares compounds with nsP2pro primary; AID 1964103; Potency, µM (highest dose often 51 µM), hits mostly inhibitors; further: nearly all actives have a fitted effect of over 55% in size
# Papain counter = selectivity counter-screen for CHIKV nsP2 protease inhibitors: papain; AID 1964104; Potency, µM (highest dose often 51 µM), most hits filed as inhibitors; purified papain protease activity, enzymatic inhibition; actives 5% (n = 410); shares compounds with nsP2pro primary
# nsP2pro confirm = confirmation of CHIKV nsP2 protease inhibitors; shares compounds with nsP2pro primary; CHIKV nsP2 protease enzymatic activity, qHTS; Potency, µM (doses to about 25.5 µM), most hits filed as inhibitors; actives 43% (n = 410); further: nearly all actives have a fitted effect of over 75% in size
# HCV NS3 counter = selectivity counter-screen for CHIKV nsP2 protease inhibitors: HCV NS3/4A. Potency, µM (doses to about 50.9 µM), usual class: inhibitors. shares compounds with nsP2pro primary. actives 20% (n = 410). HCV NS3/4A protease biochemical counterscreen; further: nearly all actives have a fitted effect of over 55% in size
# Calls only; i = inactive; ? = inconclusive; [ ] = remark or other dose. The list is a sample of the results. The call rests on the fitted dose curve.
SMILES,nsP2pro primary,others
C[S+](CC[C@H](N)C(=O)O)C[C@H]1O[C@@H](n2cnc3c(N)ncnc32)[C@H](O)[C@H]1O (stereo partly specified),i,
CC1=C2C3OC(=O)C(C)C3(O)CCC2(C)CCC1=O (stereo unspecified),i,
Cc1noc(C)c1-c1cc(-c2ccc(CN(C)C)cc2)cn2cncc12,i,
Cc1cc(NS(=O)(=O)c2ccc(NC(=O)Cc3cccc(Cl)c3)cc2)no1,i,
O=C(NCc1cccs1)c1ccc(Cn2c(SCc3ccc(F)cc3)nc3cccnc32)cc1,i,
COc1ccc(N2CCN(C(c3ccccc3)c3nnc(-c4ccccc4Cl)o3)CC2)cc1 (stereo unspecified),?,nsP2 cell sec=?
CN(Cc1ccccc1)C(=O)[C@H]1C[C@@H](O)[C@H](O)[C@@H]2N=C(Nc3ccc(-n4cccn4)cc3)S[C@@H]21,i,
CCOC(=O)[C@H](Cc1ccc(F)cc1)NC(=O)[C@@H](N)Cc1ccc(N(CCCl)CCCl)cc1,i,
Cn1cnc(S(=O)(=O)Nc2cnccc2C(=O)Nc2nc(-c3ccccc3)cs2)c1,i,
O=C(O)c1cc(C(F)(F)F)ccc1N1CC[C@H](OCc2ccccn2)C1,i,
COc1ccc(-c2nc(-c3ccccc3)c(NCc3ccccc3)o2)cc1,i[5.1 µM],
Cc1cnc(C2CCOCC2)n1C1CCNCC1,i,
Cc1ccc(OCCn2c(CCNC(=O)c3ccccc3[N+](=O)[O-])nc3ccccc32)cc1,i,
O=C(Nc1ccc(OC(F)(F)F)cc1)c1cc2ccccn2n1,i,
